Most compounds without a hit are left out; they make up all but 3.4% or so of the library.
MITF inh = blocks human microphthalmia-associated transcription factor | O75030 | AlphaScreen MITF homodimerization, bead proximity signal | inhibition, % at 2.6 µM | 650,000 compounds, 0.91% hits | AID 1259374; in the data active = inhibition above about 50%
Target sequence (O75030 whole entry, looked up): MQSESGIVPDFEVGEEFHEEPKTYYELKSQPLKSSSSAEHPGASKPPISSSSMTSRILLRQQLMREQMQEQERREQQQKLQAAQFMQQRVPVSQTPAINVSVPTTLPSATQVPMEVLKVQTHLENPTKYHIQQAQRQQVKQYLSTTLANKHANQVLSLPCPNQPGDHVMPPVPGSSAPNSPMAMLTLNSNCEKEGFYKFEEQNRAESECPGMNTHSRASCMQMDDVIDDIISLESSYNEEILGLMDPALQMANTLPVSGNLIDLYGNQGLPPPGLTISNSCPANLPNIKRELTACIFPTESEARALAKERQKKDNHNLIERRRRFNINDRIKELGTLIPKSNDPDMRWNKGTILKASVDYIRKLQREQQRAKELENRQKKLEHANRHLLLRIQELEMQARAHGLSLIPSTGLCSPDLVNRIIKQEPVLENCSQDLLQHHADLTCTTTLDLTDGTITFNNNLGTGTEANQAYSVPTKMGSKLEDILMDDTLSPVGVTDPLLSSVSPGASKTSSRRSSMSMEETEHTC
GPR151 activ = human GPR151 activation | Q8TDV0 | PathHunter beta-arrestin GPR151 cells, luminescence | activation, % at 11.2 µM | 650,000 compounds, 1% hits | AID 1508602; in the data active = activation above about 4.9%
TEAD-YAP inh = TEAD-YAP interaction inhibition. HEK-TIYL cells, TEAD-Gal4/YAP UAS-luciferase luminescence. inhibition, % at 9.12 µM. 640,000 compounds, 1.4% hits; in the data active = inhibition above about 32%
FBW7 activator = activators of human E3 ligase FBW7 | Q969H0 | AlphaScreen FBW7–phospho-cyclin E peptide binding, activator screen | normalized activity (activation), % at 26.1 µM | 650,000 compounds, 0.13% hits | AID 1259310; in the data active = normalized activity above about 1.9%;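 also: purified mutant Fbw7 with reduced substrate affinity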
Each line names hits and unclear results; the compound was inactive in the other large screens.

Fc1cc(-c2nc(Nc3cccc(Cn4cccn4)c3)ncc2F)cc(N2CCOCC2)c1	none
COc1cc(/C=C/c2ccc3cccc(OC(C)=O)c3n2)cc(OC)c1OC(C)=O	none
COc1ccc(CCNc2nc(-c3ccc(OC)nc3)nc3c2ncn3-c2ccsc2)cc1	TEAD-YAP inh 46
CCc1c(C)sc(NC(=O)c2ccc3c(c2)OCO3)c1C#N	none
COc1ccccc1CN(CCCN(C)C)CCCN(C)C	none
O=C(Nc1ccc2nc(NC(=O)c3ccccc3Cl)sc2c1)c1ccccc1Cl	TEAD-YAP inh 48.6
COc1cc([N+](=O)[O-])cc(/C=N/NC(=O)c2ccc(F)cc2)c1O	MITF inh 63, TEAD-YAP inh 54
CCc1ccc(S(=O)(=O)Nc2cc3c(C(C)=O)c(C)oc3c3ccccc23)cc1	TEAD-YAP inh 56
Cc1ccc(/C=N/NC(=O)c2cc(Br)ccc2OC(C)C)o1	TEAD-YAP inh 46.0
COc1ccc(-c2cc(C(F)(F)F)n3nc(C(=O)NC(C)(C)C)cc3n2)cc1OC	FBW7 activator 1.9
CSc1ccccc1C(=O)Nc1nc2nc(C)cc(C)c2s1	FBW7 activator 8.8
COc1ccc(-c2nc(NCc3nc4ccccc4[nH]3)c3ncn(-c4ccsc4)c3n2)cn1	TEAD-YAP inh 78
CCOc1ccc2nc(C)cc(Nc3cc(Cl)ccc3OC)c2c1	TEAD-YAP inh 38
CC1=C/C(=N\S(=O)(=O)c2ccccc2)C(C)=CC1=O	none
COc1ccc(C2CC(=O)C3=C(C2)NC(C)=C(C(=O)OC(C)C)C3c2cccc([N+](=O)[O-])c2)cc1OC (stereo not drawn)	TEAD-YAP inh 38.5
CCC(C)NC(=O)Cn1cc(C=O)c2ccccc21 (stereo not drawn)	none
O=C(CN1CCC(c2ccncc2)CC1)Nc1ccc(N2CCCCC2)cc1	none
CCOC(=O)C1=C(CN2CCC3(CC2)OCCO3)NC(=O)NC1c1ccc(F)cc1 (stereo not drawn)	none
O=C1[C@@H]2C[C@H](NCc3sc4ccccc4c3Cl)CN2C(=O)[C@@H]2CCCN12	TEAD-YAP inh 38.6
CCOC(=O)c1c(NC(=O)c2ccc(C(F)(F)F)cc2)sc2c1CCCC2	none
Cc1cccc(/C=N/NC(=O)c2ccc(F)cc2)n1	none
COc1ccc(/C=N/NC(=O)c2cccnc2)cc1Cn1cnc([N+](=O)[O-])n1	TEAD-YAP inh 45
O=C(Nc1ccncc1)c1cccs1	none
CNC(=O)c1cc(F)ccc1Nc1cc(Nc2cc(-c3cncnc3)nc(C)n2)ncc1C(F)(F)F	TEAD-YAP inh 54.8
CC1Cc2cc(-c3cc(CC(=O)NCc4cccnc4)no3)ccc2O1 (stereo not drawn)	TEAD-YAP inh 34
CCNC(=O)NC(C)C12CC3CC(CC(C3)C1)C2 (stereo not drawn)	none
O=C(CN1CC(=O)N2CCCC2C1=O)NCc1ccccc1 (stereo not drawn)	none
O=P(O)(O)c1cccc(OCCOCCOc2cccc(P(=O)(O)O)c2)c1	none
Cc1nc2ccc(C(=O)N3c4ccccc4CC3C)cc2s1 (stereo not drawn)	TEAD-YAP inh 42.1
Cc1nn(C)c(C)c1-c1nc(Nc2ccccc2)c2ncn(-c3ccsc3)c2n1	none
Brc1ccc(-c2cn3c4ccccc4nc3n2CCCNC2CCCCC2)cc1	FBW7 activator 6.2
O=C(Cn1ncc2cccn2c1=O)Nc1cccc(F)c1	none
CC(=O)N1/C(=C/c2ccncc2)C(=O)c2ccccc21	none
O=C(NCCOc1ccccc1)c1ccnc(Nc2cccnc2)c1	none
O=C(c1ccc2c(c1)CCO2)N1CCC2(CC1)OCc1cc(Cl)ccc1O2	TEAD-YAP inh 37
COc1cccc(/C=N/NC(=O)c2ccc(Cn3nc(C)cc3C)cc2)c1O	TEAD-YAP inh 52.6
CC(=O)OCCCn1cnc2c(N)ncnc21	none
CC1CCCN(c2ncnc3ccc([N+](=O)[O-])cc23)C1 (stereo not drawn)	TEAD-YAP inh 35
Cc1cc2ccccc2n1CCNC(=O)Cc1cccs1	none
Cc1nc2c(c(C)nn2C(C)(C)C)c(C)c1CCC(=O)O	none
O=C(N/N=C\c1ccc(O)cc1)c1ccccn1	TEAD-YAP inh 42.1
c1cnc(N2CCN(Cc3c[nH]c4ccccc34)CC2)nc1	none
N#CC1=C(SCC(=O)Nc2cccc(Cl)c2)NC(=O)C(C#N)C12CCCCC2 (stereo not drawn)	none
O=c1cc(CSc2nnnn2-c2ccc(O)cc2)nc2sc3ccccc3n12	none
O=C(O)C1CCCCC1C(=O)Nc1ccc(Oc2cccc3ccccc23)cc1 (stereo not drawn)	TEAD-YAP inh 71
O=C(Nc1cccc(Oc2ccc(C(=O)O)c(C(=O)O)c2)c1)c1ccc([N+](=O)[O-])cc1	none
CC1(c2ccc3c(c2)OCO3)NC(=O)N(Cc2ccccc2C#N)C1=O (stereo not drawn)	none
Cc1nc(C)c(C(=O)NC(C)c2cnn(-c3ccccc3C)c2C)s1 (stereo not drawn)	TEAD-YAP inh 54
C=C1c2cccc(O)c2C(O)=C2C(=O)C3(O)C(O)=C(C(N)=O)C(=O)C(N(C)C)C3C(O)C12 (stereo not drawn)	MITF inh 111
COc1cccc(OCC(=O)Nc2nccs2)c1	TEAD-YAP inh 36.9
COc1ccc(/C=N/NC(=O)c2cccnc2)cc1CN1CCN(c2ccc(F)cc2)CC1	none
O=[N+]([O-])c1nn(-c2ccc(Cl)cc2)n(O)c1=Nc1ccccc1F	TEAD-YAP inh 38
CCCOC(=O)c1c(C)oc2c1cc(NS(=O)(=O)c1ccc(OCC)cc1)c1ccccc12	TEAD-YAP inh 53
COCCNC(=O)C1CCN(Cc2cc(OC)ccc2OC)CC1	none
CCOc1cc(/C=C2\SC(N)=NC2=O)ccc1OC(=O)c1cccs1	TEAD-YAP inh 35
CC(Oc1ccc(Cl)cc1Cl)C(=O)Nc1ccc(F)c([N+](=O)[O-])c1 (stereo not drawn)	none
O=C(Nc1cccc(C(=O)NC2CC2)c1)C(=O)Nc1ccc2c(c1)OCCO2	TEAD-YAP inh 66.1
Cc1ccc(C2=NN(C(=O)c3ccco3)C(O)(C(F)(F)F)C2)cc1 (stereo not drawn)	none
CC(C)COC(=O)c1ccc(NC(=O)c2ccncc2)cc1	TEAD-YAP inh 32.6
O=C(Nc1ccc(O)cc1)c1cccc(N2C(=O)c3cccc([N+](=O)[O-])c3C2=O)c1	none
COc1ccc(/C=C2\SC(=O)N(CCC(=O)O)C2=O)c(OC)c1	TEAD-YAP inh 64
c1ccc(N2CCN(c3nc(NCc4cccnc4)c4ncn(-c5ccsc5)c4n3)CC2)nc1	TEAD-YAP inh 51
COc1ccc(CNC(=S)N(C)c2ccc(O)cc2)cc1	none
Cc1occc1C(=O)N/N=C/c1ccc(F)cc1	none
COC(=O)[C@@H]1CCCN1Cc1c(C(=O)N2CCOCC2)nc2c(C)cccn12	none
CCOc1ccc(OC)cc1/C=N/NS(=O)(=O)c1ccc(Cl)cc1	TEAD-YAP inh 65
CC(C)CC(=O)Nc1ccc2nn(-c3ccccc3)nc2c1	FBW7 activator 3.0
Cc1cc2ncn(C(=O)c3c(-c4c(Cl)cccc4Cl)noc3C)c2cc1C	FBW7 activator 2.4
CCOC(=O)C1=C(C)Nc2nnnn2C1c1cc(Br)c(OC)c(OC)c1 (stereo not drawn)	TEAD-YAP inh 53.4
Cn1ccnc1C1(O)CCN(C(=O)Cc2ccccc2F)CC1	none
Cc1sc(-n2cccc2CNCc2cccs2)c(C(=O)O)c1C	none
COC(=O)C(C)N1C(=O)S/C(=C/c2ccc(Cl)cc2)C1=O (stereo not drawn)	none
COc1cc([N+](=O)[O-])cc(/C=N/NC(=O)c2ccccc2[N+](=O)[O-])c1O	MITF inh 65
COc1ccc(/C=C2\SC(=O)NC2=Nc2ccccc2)c(OC)c1	TEAD-YAP inh 47
O=C(NCc1nc(NCCCc2ccccc2)c2ccccc2n1)c1ccoc1	none
Cc1ccc2c(N)cccc2n1 (tested in a mixture with another compound)	none
CCOCCn1c2c(c3ccccc31)=NC1C=CC=CC1N=2 (stereo not drawn)	FBW7 activator 2.7
CCC(CC)NC(=O)Cn1c(C(C)NC(=O)c2ccccc2)nc2ccccc21 (stereo not drawn)	none
